Test results from PubChem BioAssay (NCI).
The panel holds about 79,000 compounds, 15% with a hit somewhere; the sample as a whole holds those more often. Unmarked numbers belong to inactive results. Activity calls are given as the source filed them. No stated cut-off is given here; in the data, active means growth inhibition above about 70%; inactive means the rest.

How the values were obtained:
[1] = NCI Yeast Anticancer Drug Screen. Data for the rad50 strain (AID 155);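 further: 0% = growth of vehicle-only cultures of the same strain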; settings: S. cerevisiae rad50 strain growth inhibition; at 50.0 µM; stronger effect = higher value
Method in brief: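 Vehicle-treated cultures provide the reference for the growth inhibition reported for compound-exposed, repair-deficient yeast.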

[2] = NCI Yeast Anticancer Drug Screen. Data for the mec2-1 strain (AID 157); settings: S. cerevisiae mec2-1 strain, at 50.0 µM, stronger effect = higher value
Method in brief: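 Vehicle-treated cultures served as reference for growth inhibition of compound-exposed mec2-1 yeast.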

[3] = NCI Yeast Anticancer Drug Screen. Data for the sgs1 mgt1 strain (AID 161);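 further: 0% = growth of cultures given vehicle only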; settings: S. cerevisiae sgs1 mgt1 strain, at 50.0 µM, stronger effect = higher value
Method in brief: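 Genetically altered yeast, compound exposure, growth inhibition relative to vehicle.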

[4] = NCI Yeast Anticancer Drug Screen. Data for the cln2 rad14 strain (AID 165);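 further: 0% = growth equal to vehicle treated cultures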; settings: S. cerevisiae cln2 rad14 strain, at 50.0 µM, stronger effect = higher value
Method in brief: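 Each compound was tested on cln2 rad14 yeast. Inhibition of growth was calculated against vehicle-exposed controls.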

[5] = NCI Yeast Anticancer Drug Screen. Data for the bub3 strain (AID 167); settings: S. cerevisiae bub3 mutant strain, at 50.0 µM, stronger effect = higher value
Method in brief: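 Mutant yeast screening strain plus compound; vehicle-treated cultures serve as the 0% inhibition reference.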

[6] = NCI Yeast Anticancer Drug Screen. Data for the mlh1 rad18 strain (AID 175); settings: S. cerevisiae mlh1 rad18 strain growth inhibition; at 50.0 µM; stronger effect = higher value
Method in brief: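 Vehicle-treated cultures served as the reference for growth inhibition in a yeast strain carrying DNA damage repair alterations exposed to each compound.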

Compound	growth inhibition [1]	growth inhibition [2]	growth inhibition [3]	growth inhibition [4]	growth inhibition [5]	growth inhibition [6]
CCOC(=O)C(Cc1c[nH]c2ccccc12)NC(=O)/C=C/N(CCCl)CCCl (stereo not given)	9.25%	9.95%	17%	0.25%	-14.5%	22.2%
O=C([O-])c1ccccc1[SH2+].[Cr+3].[NH-]CC[NH-].[NH-]CC[NH-].[O-][Cl+3]([O-])([O-])O	11.9%	-1.95%	-11.8%	-19.4%	1.35%	-26.4%
COC(c1ccccc1)(c1ccccc1)C1C(c2ccccc2)N1C1CCCCC1 (stereo not given)	46.1%	-5.3%	43.5%	-1.3%	-5.1%	22.8%
O=C(CC(=O)C(F)(F)F)c1cccs1.O=C(CC(=O)C(F)(F)F)c1cccs1.O=C(CC(=O)C(F)(F)F)c1cccs1.[Gd]	29.8%	26.2%	26.9%	-3.25%	44%	15.9%
CCCCC(CC)COP(OCC(CC)CCCC)OCC(CC)CCCC (stereo not given)	22.1%	-14.4%	-18.9%	-37.5%	-7.25%	-6.95%
CCC1C(=O)NC(=O)N(c2ccccc2)C1=O (stereo not given)	13.7%	-8.3%	-3.25%	-39.4%	3.1%	-6%
Cc1ccnc(NN=O)c1	-2.35%	-18.8%	-6.75%	-1.05%	-17.1%	2.25%
NC(=O)CI	30.8%	27.1%	38.1%	13.8%	18.5%	17.1%
NC(c1ccccc1)P(=O)(O)O (stereo not given)	-12.7%	-20.4%	-29.9%	5.85%	-8.75%	-33.3%
O=C(C(F)(F)Cl)C(F)(F)Cl	13.8%	-14.9%	6.85%	15.6%	-15.2%	24.3%
Clc1ccc(NC2=NCCS2)cc1Cl	-9%	-22.8%	41.4%	-7.55%	-3.05%	10.9%
COC(=O)/C=C/c1ccc(Cl)cc1	-7%	-1.8%	0.5%	-36.5%	-10.2%	-7.4%
CO/C(=N/N1CC1C(F)(F)F)c1ccncc1 (stereo not given)	-34.8%	19.2%	-51.9%	11.8%	1.65%	8%
O=c1ccc2c(O)c3ccoc3cc2o1	-14.7%	-10%	5.7%	-5.05%	3.45%	-22.9%
Cc1nc2ccccc2c(=O)n1-c1ccccc1Br	7.35%	-13.7%	-6.7%	12.4%	10.2%	2.2%
CCOC(OC1=C(C#N)CCCC1)C(C)[Se]c1ccccc1 (stereo not given)	63%	25.2%	54.2%	41.9%	50.4%	34%
O=C1c2ccccc2C(=O)c2ccccc21	37%	5.25%	1.95%	-29.4%	25.5%	47.5%
C=C[CH2][Sn]([CH2]C=C)([CH2]CCC)[CH2]CCC	99.4% (active)	99.5% (active)	99.6% (active)	99.2% (active)	99.5% (active)	99.4% (active)
CCC1(CCC(C)C)C(=O)NC(=O)N(c2ccccc2)C1=O (stereo not given)	1.2%	-1.5%	-4.5%	7.2%	8.3%	-9.25%
c1ccc(-c2c[se]nn2)cc1	4.65%	-10.1%	-2.6%	-26.6%	-11.2%	10.1%

Compound	growth inhibition [1]	growth inhibition [2]	growth inhibition [3]	growth inhibition [4]	growth inhibition [5]	growth inhibition [6]
CN(N)/N=N/c1nc[nH]c1[N+](=O)[O-]	-11.9%	-24.6%	-2.6%	4.85%	-12.1%	-3.4%
CCCC(=O)[O-].N.N.N.N.N.[Co+3].[O-][Cl+3]([O-])([O-])[O-]	-23.8%	-2.3%	-41%	8%	1.7%	-21.9%
O=C(Nc1ccc(N(CCCl)CCCl)cc1)c1ccc([N+](=O)[O-])cc1	20.1%	0.75%	3%	-23.6%	-1.05%	-2.6%
CN1CN(c2ccccc2)C2(CCN(CCCCCCF)CC2)C1=O	-5.55%	-15.9%	-19.4%	-0.15%	-5.95%	16.4%
S=[As](c1ccc(-c2ccccc2)cc1)(c1ccc(-c2ccccc2)cc1)c1ccc(-c2ccccc2)cc1	-10.7%	-5.55%	-39.5%	-19.6%	-13.6%	-18.2%
COP(=O)(OC)O/C(=C(/OP(=O)(OC)OC)c1ccccc1)c1ccccc1	35.5%	14.3%	0.1%	24.1%	-1.35%	25.1%
CN1CCOP(=O)(Oc2ccccc2)N1 (stereo not given)	-46%	-17.4%	-26.1%	-64.2%	4.5%	-16.1%
CNCCc1cccs1	-27.6%	-6.4%	1.25%	-29.1%	6.15%	4.7%
N#Cc1ccc(Cl)cc1	9.65%	-21.7%	6.25%	-2.6%	-4.7%	7.9%
CC1=C2[C@H]3OC(=O)[C@@H](C)[C@@H]3CC[C@@]2(C)C=CC1=O	20.6%	5.9%	1.15%	15.2%	2.25%	12.6%
[C-]#[O+].[C-]#[O+].[Ir].[O-]c1cccc2cccnc12	-19.2%	-27.6%	-4.6%	12.7%	-13.2%	-4.8%
CCCC[C@@H]1CCN2C[C@@H](O)[C@@H](O)[C@@H]2[C@H]1O	-2.4%	5.65%	-9.45%	11.7%	12.2%	-12.9%
CCOP(=O)(OCC)/C(C#N)=C/c1ccco1	-2.55%	-25.4%	-9.65%	21.8%	-16.5%	-21.8%
CN1CN(c2ccccc2)C2(CCN(CCCN(C)c3ccc(F)cc3)CC2)C1=O	0.1%	-0.4%	6.35%	5.85%	3.35%	17.3%
CC(=O)Oc1cccc(C#N)c1	-3.1%	1.25%	1.7%	-24.8%	6.65%	5.05%
O=C1NC(=O)C(O)(Cc2ccccn2)C(=O)N1	9.9%	6.45%	13.5%	13.2%	-21.1%	-6.65%
O=NNc1ccc(C(F)(F)F)cn1	-7.95%	-6.95%	-17.9%	-5.75%	-17.4%	-15.2%
[Au].[NH-]CC[NH-].[NH-]CC[NH-]	9.45%	-5.5%	-17.4%	-7.05%	-0.55%	-12.5%
[Se]=P(NC1CCCCC1)(NC1CCCCC1)NC1CCCCC1	14.5%	-0.9%	2%	5.1%	3.25%	17.9%
CCCC(NC(=O)CCl)C(=O)O (stereo not given)	-13.1%	-18.1%	-11.4%	-73.8%	0.65%	-8.25%
